Our source for the Potency values is PubChem BioAssay (NCATS).

Inconclusive results are not listed. Activity calls are given as the source filed them. The call rests on the fitted dose curve; in most records, active means well fitted curve in the direction sought with a large enough effect; inconclusive means small, poorly fitted or top-dose-only effect, or another doubt; inactive means no such curve, though single readings can be large; an effect the other way counts as inactive or inconclusive.

Assay [1] in a line: qHTS of pediatric cancer cell lines to identify multiple opportunities for drug repurposing: Primary screen for TC32 cells (AID 1347089). Further: nearly all actives have a fitted effect of over 60% in size. The procedure, abridged:
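TC32 cells, 500-1,000/well in growth medium, compound-treated 48 h at 37 °C; viability from CellTiter-Glo luminescence. Primary screen: MIPE 11-point (0.78 nM–46 µM final), NPC 8-point (0.59 nM–46 µM final); confirmatory at 11-point dilutions.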
(Quantitative high-throughput screening tests each substance at several concentrations.)

The nature of assay [2]: qHTS of pediatric cancer cell lines to identify multiple opportunities for drug repurposing: Primary screen for DAOY cells (AID 1347090). Further: nearly all actives have a fitted effect of over 55% in size. A digest of the protocol:
(§1)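 Eight- or eleven-point concentration series, 48 h treatment at 37 degrees C in growth media; readout CellTiter-Glo luminescence. Potency and efficacy were taken from the concentration-response curves.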

Assay [3] is described as follows: qHTS of pediatric cancer cell lines to identify multiple opportunities for drug repurposing: Primary screen for SJ-GBM2 cells (AID 1347091). The procedure, abridged:
as §1

Assay [4] in a line: qHTS of pediatric cancer cell lines to identify multiple opportunities for drug repurposing: Primary screen for A673 cells (AID 1347092). Further: nearly all actives have a fitted effect of over 45% in size. The procedure, abridged:
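A673 cells (500-1,000 cells/well) were treated 48 hours at 37 degrees C with compounds at 11-point (0.78 nM to 46 µM) or 8-point (0.59 nM to 46 µM) dilutions. Viability read by CellTiter-Glo luminescence; concentration-response curves fitted.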

Assay [5] in a line: qHTS of pediatric cancer cell lines to identify multiple opportunities for drug repurposing: Primary screen for SK-N-MC cells (AID 1347093). The procedure, abridged: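 Metabolically active cells were quantified by ATP-dependent luminescence (CellTiter-Glo, 15 min at room temperature) following 48 h treatment. Cells had been plated at 500-1,000 per well and settled for 5 h beforehand.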

The nature of assay [6]: qHTS of pediatric cancer cell lines to identify multiple opportunities for drug repurposing: Primary screen for BT-37 cells (AID 1347094). The procedure, abridged: (§2)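 ATP-based luminescence (CellTiter-Glo) quantifies viability after a 48-hour exposure. Compounds are dosed across 8 or 11 final concentrations; DMSO and 2.3 µM bortezomib serve as controls.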
Assay [7] can be described thus: qHTS of pediatric cancer cell lines to identify multiple opportunities for drug repurposing: Primary screen for U-2 OS cells (AID 1347096). Further: nearly all actives have a fitted effect of over 50% in size. A digest of the protocol: (§3)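 Cells (500-1,000/well) in growth media were settled 5 h at 37 degrees C, then given compounds for 48 h. Viability was read as CellTiter-Glo luminescence. Primary runs used MIPE at 11 points (0.78 nM-46 µM) and NPC at 8 points (0.59 nM-46 µM); follow-ups used 11 points.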

A short description of assay [8]: qHTS of pediatric cancer cell lines to identify multiple opportunities for drug repurposing: Primary screen for Saos-2 cells (AID 1347097). Further: nearly all actives have a fitted effect of over 40% in size. The procedure, abridged:
as §2

Assay [9] is described as follows: qHTS of pediatric cancer cell lines to identify multiple opportunities for drug repurposing: Primary screen for SK-N-SH cells (AID 1347098). Further: nearly all actives have a fitted effect of over 65% in size. A digest of the protocol: (§4)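 Cells (500-1,000/well) rested 5 h, then received compounds for 48 h; metabolically active cells were measured by CellTiter-Glo luminescence. Final concentrations spanned up to 46 µM (MIPE, 11-point) or 0.59 nM-46 µM (NPC, 8-point) in primary screens, 11-point in follow-ups.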

Assay [10] in a line: qHTS of pediatric cancer cell lines to identify multiple opportunities for drug repurposing: Primary screen for NB1643 cells (AID 1347099). Further: nearly all actives have a fitted effect of over 50% in size. A digest of the protocol: as §2
Assay [11] can be described thus: qHTS of pediatric cancer cell lines to identify multiple opportunities for drug repurposing: Primary screen for LAN-5 cells (AID 1347100). A digest of the protocol:
as §3

Assay [12] is described as follows: qHTS of pediatric cancer cell lines to identify multiple opportunities for drug repurposing: Primary screen for BT-12 cells (AID 1347101). Further: nearly all actives have a fitted effect of over 25% in size. A digest of the protocol:
as §4

A short description of assay [13]: qHTS of pediatric cancer cell lines to identify multiple opportunities for drug repurposing: Primary screen for Rh18 cells (AID 1347102). Further: nearly all actives have a fitted effect of over 65% in size. A digest of the protocol: as §3
Assay [14] can be described thus: qHTS of pediatric cancer cell lines to identify multiple opportunities for drug repurposing: Primary screen for OHS-50 cells (AID 1347103). Further: nearly all actives have a fitted effect of over 40% in size. The procedure, abridged: as §4
The nature of assay [15]: qHTS of pediatric cancer cell lines to identify multiple opportunities for drug repurposing: Primary screen for NB-EBc1 cells (AID 1347095). A digest of the protocol:
as §2

Assay [16] in a line: qHTS of pediatric cancer cell lines to identify multiple opportunities for drug repurposing: Primary screen for RD cells (AID 1347104). Further: nearly all actives have a fitted effect of over 55% in size. A digest of the protocol:
as §2
Potency means the concentration at half of the fitted maximal effect.

With `O=c1[nH]c(=O)n(C2CCCO2)cc1F` (centres undefined), the Potency entry in assay [1], in assay [2], in assay [3], in assay [4], in assay [5] and in [6] was “inactive” each time. For the same molecule, the Potency entry in [7], in assay [8], in [9], in assay [10], in assay [11] and in assay [12] was “inactive” each time. Moreover, the Potency entry in assay [13] and in assay [14] was “inactive” in each case.
Consider `Cc1nc(N)ncc1-c1nc(N2CCOCC2)c2sc(C(C)(C)O)cc2n1`, for which the Potency was 2.34 µM (active) in assay [1]; 0.935 µM (active) in assay [2]; 1.05 µM (active) in assay [3]; 1.18 µM (active) in assay [4]; 0.0469 µM (active) in assay [5]; 6.11 µM (active) in assay [6]. The Potency in assay [15] was 0.59 µM (active); in assay [8] it was 0.833 µM (active); in [9] it was 1.21 µM (active); in assay [10] it was 0.469 µM (active); in assay [11], 1.32 µM (active); in [13] it was 1.18 µM (active). The results for the Potency in [14] and in assay [16] were 0.0685 µM (active) and 1.48 µM (active), respectively.
On to `COc1cc2c(NC3CCN(C(C)C)CC3)nc(C3CCCCC3)nc2cc1OCCCN1CCCC1`, for which the Potency result in assay [1] and in assay [7] was “inactive” throughout. Besides, the Potency in assay [2] was 18.7 µM (active); in assay [3] it was 23.5 µM (active); in [4], 5.9 µM (active); in assay [5] it was 29.6 µM (active); in [6] it was 30.6 µM (active); in [8], 18.7 µM (active). The Potency was 10.8 µM (active) in assay [9]; 20.9 µM (active) in assay [10]; 20.9 µM (active) in assay [11]; 27.3 µM (active) in assay [12]; 23.5 µM (active) in assay [13]; 19.3 µM (active) in [14]. For the same molecule, the Potency in [16] is 11.8 µM (active).
Take `CN[C@H]1CCc2cc(OC)c(OC)c(OC)c2-c2ccc(OC)c(=O)cc21`: the Potency in assay [1] was 0.037 µM (active); in assay [2], 0.0037 µM (active); in [3] it was 0.001 µM (active); in assay [4] it was 0.0012 µM (active); in [5], 0.0026 µM (active); in [6], 0.0061 µM (active). Besides, the Potency in assay [15] is 0.001 µM (active); in assay [8] it was 0.0037 µM (active); in [11] it was 0.0023 µM (active); in assay [12] it was 0.0039 µM (active); in [14], 0.0015 µM (active).
Consider `CC1(C)CCC(c2ccc(Cl)cc2)=C(CN2CCN(c3ccc(C(=O)NS(=O)(=O)c4ccc(N[C@H](CCN5CCOCC5)CSc5ccccc5)c(S(=O)(=O)C(F)(F)F)c4)cc3)CC2)C1`, for which the Potency entry in assay [1] was “inactive”. For the same molecule, the Potency in assay [2] is 7.43 µM (active); in assay [3], 0.0235 µM (active); in assay [4] it was 4.69 µM (active); in assay [5], 0.0118 µM (active); in [6], 13.7 µM (active); in assay [15], 0.0187 µM (active). Also, the Potency was 4.18 µM (active) in assay [8]; 24.1 µM (active) in assay [9]; 0.0093 µM (active) in assay [10]; 15.3 µM (active) in assay [12]; 0.0296 µM (active) in [13]; 5.44 µM (active) in assay [14]. In addition, the Potency in assay [16] was 10.5 µM (active).
On to `C=C1C(=CC=C2CCC[C@]3(C)[C@@H]([C@H](C)C=C[C@H](C)C(C)C)CC[C@@H]23)C[C@@H](O)C[C@@H]1O`, for which the Potency in assay [1] was 11.7 µM (active); in assay [2] it was 1.87 µM (active); in [3] it was 0.743 µM (active); in [4], 0.469 µM (active); in assay [5], 0.469 µM (active); in assay [6], 0.968 µM (active). Also, the Potency in [7] was 3.72 µM (active); in [8], 2.96 µM (active); in [9], 1.92 µM (active); in assay [10] it was 0.935 µM (active); in assay [11] it was 0.469 µM (active); in assay [12], 2.17 µM (active). In addition, the Potency is 0.743 µM (active) in [13], 0.685 µM (active) in [14] and 1.66 µM (active) in assay [16].
As to `O=C(C=Cc1c(C(=O)O)[nH]c2cc(Cl)cc(Cl)c12)Nc1ccccc1`, the Potency entry in assay [1], in assay [2], in [3], in assay [4], in assay [6] and in assay [15] was “inactive” throughout. In addition, the Potency entry in [7], in assay [8], in assay [9], in assay [10], in [11] and in assay [12] was “inactive” throughout. For the same molecule, the Potency entry in assay [13], in [14] and in [16] was “inactive” each time.
`CNC(=O)c1ccccc1Nc1nc(Nc2ccc(N3CCOCC3)cc2OC)ncc1Cl`: the Potency in assay [1] is 3.3 µM (active); in [2] it was 14.8 µM (active); in assay [3], 2.35 µM (active); in assay [4], 1.87 µM (active); in assay [6] it was 7.69 µM (active); in [7], 18.7 µM (active). The Potency is 1.18 µM (active) in assay [8]; 6.07 µM (active) in [9]; 0.332 µM (active) in [10]; 0.264 µM (active) in assay [11]; 5.9 µM (active) in assay [13]; 0.306 µM (active) in [14]. Also, the Potency in assay [16] is 0.469 µM (active).
For `CC[C@H](CO)Nc1nc(NCc2ccccc2)c2ncn(C(C)C)c2n1`, the Potency entry in [1], in [7] and in [10] was “inactive” each time. Moreover, the Potency in assay [2] is 23.5 µM (active); in assay [3] it was 16.6 µM (active); in assay [4], 18.7 µM (active); in assay [6] it was 27.3 µM (active); in assay [11], 20.9 µM (active).
Regarding `CC(C)(C)c1cc(C(C)(C)C)c(NC(=O)c2c[nH]c3ccccc3c2=O)cc1O`, the Potency entry in assay [1], in assay [2], in [3], in [4], in [6] and in [15] was “inactive” throughout. The Potency entry in assay [9], in assay [10], in [11], in assay [12], in assay [13] and in assay [14] was “inactive” each time. In addition, the Potency entry in assay [16] is “inactive”.
For the molecule `CC[C@H]1CN2CCc3cc(OC)c(OC)cc3[C@H]2C[C@@H]1C[C@@H]1NCCc2cc(OC)c(OC)cc21`, the Potency in assay [1] was 1.17 µM (active); in assay [2] it was 0.935 µM (active); in assay [3], 0.209 µM (active); in [4], 0.118 µM (active); in [6] it was 0.544 µM (active); in assay [15], 0.935 µM (active). The Potency was 1.18 µM (active) in [7]; 0.526 µM (active) in assay [8]; 0.341 µM (active) in assay [9]; 0.418 µM (active) in assay [10]; 0.833 µM (active) in assay [11]; 0.193 µM (active) in assay [12]. The figures for the Potency in [13] and in assay [14] were 2.09 µM (active) and 0.485 µM (active), respectively.
With `C=CC(=O)Nc1cc2c(Nc3ccc(F)c(Cl)c3)ncnc2cc1OCCCN1CCOCC1`, in assay [1], the Potency result is “inactive”. In addition, the Potency in assay [2] was 18.7 µM (active); in assay [3], 16.8 µM (active); in assay [4], 4.69 µM (active); in [6] it was 6.85 µM (active); in [15], 18.7 µM (active); in [7] it was 7.43 µM (active). For the same molecule, the Potency in assay [8] was 5.9 µM (active); in assay [9] it was 2.73 µM (active); in assay [10], 23.5 µM (active); in [12], 21.7 µM (active); in [13], 8.33 µM (active); in [14], 7.69 µM (active).
